Experimental data from ChEMBL document CHEMBL3988442, “University of Dundee, Small-Polar-MMV Screening Library” (2021).
For some of these results: Potency and affinity values are given separately.

Assays:
Set-up in all cases: scale not given: direction of the effect not stated beside the values
[1] = molecular target: Protein translocase subunit SecA (Escherichia coli (strain K12)) (UniProt P10408); assay: Assay to Identify E. coli SecA ATPase Inhibitors; assay type: functional; details: 30 µM
[2] = molecular target: T1, Ubiquitin-activating enzyme e1, putative (Leishmania donovani (strain BPK282A1)) (UniProt E9BSI1); assay: Leishmania donovani Ubiquitin Activating Enzyme (LdE1); assay type: functional; details: 30 µM
T1 sequence (whole entry): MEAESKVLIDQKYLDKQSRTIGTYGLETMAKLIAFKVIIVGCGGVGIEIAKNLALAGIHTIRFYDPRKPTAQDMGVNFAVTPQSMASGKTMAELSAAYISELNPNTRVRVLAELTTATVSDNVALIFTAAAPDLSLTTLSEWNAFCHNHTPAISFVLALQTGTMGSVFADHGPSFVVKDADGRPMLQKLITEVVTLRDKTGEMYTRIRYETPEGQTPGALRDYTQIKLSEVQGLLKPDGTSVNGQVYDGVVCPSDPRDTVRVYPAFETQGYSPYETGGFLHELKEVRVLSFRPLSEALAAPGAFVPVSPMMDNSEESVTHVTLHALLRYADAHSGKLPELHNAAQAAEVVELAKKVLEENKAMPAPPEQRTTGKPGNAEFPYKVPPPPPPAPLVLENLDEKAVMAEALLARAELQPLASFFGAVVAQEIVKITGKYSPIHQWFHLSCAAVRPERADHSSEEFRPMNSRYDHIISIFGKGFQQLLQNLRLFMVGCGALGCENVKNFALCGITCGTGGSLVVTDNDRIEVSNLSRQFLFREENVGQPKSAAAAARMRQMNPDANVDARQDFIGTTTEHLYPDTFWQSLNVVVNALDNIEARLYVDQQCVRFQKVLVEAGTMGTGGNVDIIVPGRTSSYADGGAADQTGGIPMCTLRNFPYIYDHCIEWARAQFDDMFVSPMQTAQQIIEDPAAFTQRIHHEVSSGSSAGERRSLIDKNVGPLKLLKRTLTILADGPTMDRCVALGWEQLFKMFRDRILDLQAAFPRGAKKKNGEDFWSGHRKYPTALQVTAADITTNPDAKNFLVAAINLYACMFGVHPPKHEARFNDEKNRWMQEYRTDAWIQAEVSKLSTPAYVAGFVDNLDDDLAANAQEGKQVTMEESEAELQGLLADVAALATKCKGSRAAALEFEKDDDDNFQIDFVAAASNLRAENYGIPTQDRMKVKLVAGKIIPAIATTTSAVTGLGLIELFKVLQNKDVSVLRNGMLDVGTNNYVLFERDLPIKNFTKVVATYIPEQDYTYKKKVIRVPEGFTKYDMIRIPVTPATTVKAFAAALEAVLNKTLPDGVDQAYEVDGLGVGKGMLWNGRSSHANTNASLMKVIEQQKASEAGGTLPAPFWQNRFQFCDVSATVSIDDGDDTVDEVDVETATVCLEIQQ

[3] = molecular target: AMP-activated protein kinase, AMPK (Homo sapiens) (UniProt P54646+O43741+P54619+Q9UGJ0+Q9Y478+Q13131+Q9UGI9); assay: AMP-dependent Kinase enzyme assay. An in vitro enzyme assay that detects ADP turnover that is directly proportional to AMPK activity. This uses naive AMPK that is activated during the assay with MK-8722; assay type: functional; details: 30 µM
[4] = molecular target: Sialic acid-binding Ig-like lectin 9 (Homo sapiens) (UniProt Q9Y336); assay: Hs-Siglec9 ALPHAscreen SOP 20170721; details: 10 µM
[5] = system: Trypanosoma cruzi; assay: Trypanosoma cruzi phosphomannomutase and mannose-1-phosphate guanylyltransferase assay; assay type: functional; details: 10 µM
[6] = molecular target: T2, Arginase-2, mitochondrial (Homo sapiens) (UniProt P78540); assay: in vitro enzyme assay to detect the production of urea directly proportional to the activity of Arginase II; assay type: functional; details: 33.3 µM; note: in the data most compounds retested in dose-response had high values
T2 sequence (whole entry): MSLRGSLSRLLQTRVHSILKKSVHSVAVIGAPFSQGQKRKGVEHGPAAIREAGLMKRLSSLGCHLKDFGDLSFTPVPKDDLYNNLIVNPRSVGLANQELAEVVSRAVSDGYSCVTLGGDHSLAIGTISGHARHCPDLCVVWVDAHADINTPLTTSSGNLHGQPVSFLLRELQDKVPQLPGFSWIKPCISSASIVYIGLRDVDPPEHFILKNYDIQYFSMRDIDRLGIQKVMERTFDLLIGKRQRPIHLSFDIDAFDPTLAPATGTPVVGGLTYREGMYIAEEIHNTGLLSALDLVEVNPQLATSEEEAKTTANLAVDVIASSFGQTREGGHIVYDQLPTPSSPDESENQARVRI

[7] = molecular target: T3, Proteasome subunit beta (Trypanosoma cruzi) (UniProt O96673); assay: Trypanosoma cruzi proteasome chymotrypsin-like activity (TcProtChymo) assay.; note: in the data most compounds retested in dose-response had high values; assay type: functional; details: 9.37 µM
T3 sequence (whole entry): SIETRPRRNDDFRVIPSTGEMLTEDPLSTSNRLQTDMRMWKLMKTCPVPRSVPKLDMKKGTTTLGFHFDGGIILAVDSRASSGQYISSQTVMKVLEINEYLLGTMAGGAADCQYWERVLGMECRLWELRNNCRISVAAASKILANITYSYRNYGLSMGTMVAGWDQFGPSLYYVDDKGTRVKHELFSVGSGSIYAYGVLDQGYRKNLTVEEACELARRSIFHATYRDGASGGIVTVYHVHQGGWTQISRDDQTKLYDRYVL

[8] = species on record: Homo sapiens; assay: To identify inhibition of the IFN signalling (Jak-Stat) pathway via expression of an eGFP reporter gene under the control of an IFN-stimulated response element (ISRE) containing MxA promoter.; assay type: functional; details: 30 µM
[9] = molecular target: T4, Tyrosyl-tRNA synthetase, putative (Trypanosoma cruzi (strain CL Brener)) (UniProt Q4DSP6); assay: Trypanosoma cruzi tyrosyl tRNA synthetase (TcYRS) _High Tyrosine SOP; assay type: functional; details: 30 µM; note: in the data most compounds retested in dose-response had high values
T4 sequence (whole entry): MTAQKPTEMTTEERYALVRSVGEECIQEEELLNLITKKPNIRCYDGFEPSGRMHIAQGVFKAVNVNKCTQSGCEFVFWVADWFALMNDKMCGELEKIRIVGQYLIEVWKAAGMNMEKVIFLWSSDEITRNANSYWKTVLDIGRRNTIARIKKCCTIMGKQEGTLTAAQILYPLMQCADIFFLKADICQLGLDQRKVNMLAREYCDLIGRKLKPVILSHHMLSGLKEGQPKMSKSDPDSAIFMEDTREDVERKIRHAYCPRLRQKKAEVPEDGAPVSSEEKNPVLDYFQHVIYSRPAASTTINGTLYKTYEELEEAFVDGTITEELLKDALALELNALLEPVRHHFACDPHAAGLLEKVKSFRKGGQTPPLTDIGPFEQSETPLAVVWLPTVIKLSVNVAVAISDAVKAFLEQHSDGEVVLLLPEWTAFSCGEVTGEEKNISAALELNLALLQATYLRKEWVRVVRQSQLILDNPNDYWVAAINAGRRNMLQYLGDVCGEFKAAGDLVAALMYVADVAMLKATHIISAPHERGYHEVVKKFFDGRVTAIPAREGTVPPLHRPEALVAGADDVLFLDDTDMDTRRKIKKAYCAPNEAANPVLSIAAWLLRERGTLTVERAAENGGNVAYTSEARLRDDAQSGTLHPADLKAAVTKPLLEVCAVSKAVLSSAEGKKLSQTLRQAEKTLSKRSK

[10] = molecular target: T4, Tyrosyl-tRNA synthetase, putative (Trypanosoma cruzi (strain CL Brener)); assay: Trypanosoma cruzi tyrosyl tRNA synthetase (TcYRS) SOP; assay type: functional; details: 30 µM
[11] = molecular target: Chromo domain-containing protein 1 (Saccharomyces cerevisiae (strain ATCC 204508 / S288c) (Baker's yeast)) (UniProt P32657); assay: ScCHD-1 Enzyme Inhibition Assay; assay type: functional; details: 30 µM; note: in the data most compounds retested in dose-response had high values
Chromo domain-containing protein 1 (Saccharomyces cerevisiae (strain ATCC 204508 / S288c) (Baker's yeast)), sequence (P32657 whole entry, the tested form may be a part): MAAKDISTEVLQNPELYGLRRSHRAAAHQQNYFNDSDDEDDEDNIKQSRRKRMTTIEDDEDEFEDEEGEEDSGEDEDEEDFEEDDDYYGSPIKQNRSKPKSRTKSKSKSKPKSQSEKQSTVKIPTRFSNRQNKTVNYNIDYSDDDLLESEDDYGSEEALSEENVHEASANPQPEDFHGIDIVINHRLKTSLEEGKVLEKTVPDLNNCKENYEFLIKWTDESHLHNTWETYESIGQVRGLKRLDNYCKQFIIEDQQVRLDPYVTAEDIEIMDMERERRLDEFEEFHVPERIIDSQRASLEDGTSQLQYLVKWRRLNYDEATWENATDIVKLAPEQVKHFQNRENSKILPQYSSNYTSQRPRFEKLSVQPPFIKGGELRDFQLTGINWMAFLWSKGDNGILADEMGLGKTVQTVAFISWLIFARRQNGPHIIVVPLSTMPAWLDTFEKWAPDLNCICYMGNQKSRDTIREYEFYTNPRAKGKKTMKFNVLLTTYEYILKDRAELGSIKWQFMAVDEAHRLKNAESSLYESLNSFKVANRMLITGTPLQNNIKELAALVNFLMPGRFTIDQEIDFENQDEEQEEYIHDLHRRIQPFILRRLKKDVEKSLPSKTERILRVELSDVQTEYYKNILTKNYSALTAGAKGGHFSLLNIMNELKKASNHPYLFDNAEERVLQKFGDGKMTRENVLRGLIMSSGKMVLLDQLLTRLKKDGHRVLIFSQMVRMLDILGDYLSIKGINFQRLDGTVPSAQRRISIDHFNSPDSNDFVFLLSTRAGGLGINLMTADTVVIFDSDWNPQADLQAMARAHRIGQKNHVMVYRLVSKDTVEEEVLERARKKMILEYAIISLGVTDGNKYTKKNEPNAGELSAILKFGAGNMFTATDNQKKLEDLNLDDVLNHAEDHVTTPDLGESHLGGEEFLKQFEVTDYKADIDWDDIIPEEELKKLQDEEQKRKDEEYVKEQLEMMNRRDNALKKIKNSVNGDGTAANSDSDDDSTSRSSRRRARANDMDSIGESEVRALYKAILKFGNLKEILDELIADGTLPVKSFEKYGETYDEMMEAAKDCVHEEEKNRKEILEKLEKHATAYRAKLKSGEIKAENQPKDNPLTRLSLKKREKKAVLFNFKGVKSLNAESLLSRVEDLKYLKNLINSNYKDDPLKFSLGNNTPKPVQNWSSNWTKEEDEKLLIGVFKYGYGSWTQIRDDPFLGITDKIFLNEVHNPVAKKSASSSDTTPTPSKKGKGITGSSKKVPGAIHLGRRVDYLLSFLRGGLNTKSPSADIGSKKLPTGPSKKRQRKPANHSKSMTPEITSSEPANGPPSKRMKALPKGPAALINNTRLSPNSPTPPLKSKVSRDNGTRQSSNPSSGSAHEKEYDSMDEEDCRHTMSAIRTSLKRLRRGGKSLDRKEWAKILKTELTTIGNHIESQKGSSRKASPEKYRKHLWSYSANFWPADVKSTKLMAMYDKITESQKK

Protein translocase subunit SecA (Escherichia coli (strain K12)), sequence (P10408 whole entry): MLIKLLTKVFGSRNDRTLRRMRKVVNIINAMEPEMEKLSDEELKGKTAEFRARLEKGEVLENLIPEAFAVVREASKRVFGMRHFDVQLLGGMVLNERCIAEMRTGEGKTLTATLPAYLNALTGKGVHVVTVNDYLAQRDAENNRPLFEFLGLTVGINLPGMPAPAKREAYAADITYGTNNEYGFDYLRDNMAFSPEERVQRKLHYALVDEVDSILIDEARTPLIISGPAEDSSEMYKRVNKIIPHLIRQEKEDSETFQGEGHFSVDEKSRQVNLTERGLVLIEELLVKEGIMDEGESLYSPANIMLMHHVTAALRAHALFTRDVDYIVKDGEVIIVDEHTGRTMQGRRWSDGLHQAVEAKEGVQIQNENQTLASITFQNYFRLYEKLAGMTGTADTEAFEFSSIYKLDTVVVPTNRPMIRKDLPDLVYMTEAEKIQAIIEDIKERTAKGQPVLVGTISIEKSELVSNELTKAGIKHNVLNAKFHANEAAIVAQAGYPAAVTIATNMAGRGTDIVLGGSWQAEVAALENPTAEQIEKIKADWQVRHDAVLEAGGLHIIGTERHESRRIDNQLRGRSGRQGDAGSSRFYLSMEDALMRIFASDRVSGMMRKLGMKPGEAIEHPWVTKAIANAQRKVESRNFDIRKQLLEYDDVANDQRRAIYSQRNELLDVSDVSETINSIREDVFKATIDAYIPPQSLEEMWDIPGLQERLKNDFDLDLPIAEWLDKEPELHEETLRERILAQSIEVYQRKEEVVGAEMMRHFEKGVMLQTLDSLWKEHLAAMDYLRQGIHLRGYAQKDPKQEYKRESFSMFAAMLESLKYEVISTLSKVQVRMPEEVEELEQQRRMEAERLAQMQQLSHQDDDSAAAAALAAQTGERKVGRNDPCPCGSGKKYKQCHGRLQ
Sialic acid-binding Ig-like lectin 9 (Homo sapiens), sequence (Q9Y336 whole entry): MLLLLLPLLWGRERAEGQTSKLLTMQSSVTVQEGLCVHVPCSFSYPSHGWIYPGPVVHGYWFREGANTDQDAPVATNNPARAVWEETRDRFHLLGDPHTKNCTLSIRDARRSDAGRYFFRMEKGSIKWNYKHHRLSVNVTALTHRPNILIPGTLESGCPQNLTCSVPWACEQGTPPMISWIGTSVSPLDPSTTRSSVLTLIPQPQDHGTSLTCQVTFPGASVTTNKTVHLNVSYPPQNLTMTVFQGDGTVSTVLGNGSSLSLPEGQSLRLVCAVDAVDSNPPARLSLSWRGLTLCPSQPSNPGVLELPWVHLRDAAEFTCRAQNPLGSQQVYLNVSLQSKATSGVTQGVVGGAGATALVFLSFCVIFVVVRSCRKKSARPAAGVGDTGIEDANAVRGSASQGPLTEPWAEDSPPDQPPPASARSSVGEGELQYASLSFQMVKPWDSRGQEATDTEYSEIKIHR

Row | Compound | Percent Effect [1] | Percent Effect [2] | Percent Effect [3] | Percent Effect [4] | Percent Effect [5] | Percent Effect [6] | Percent Effect [7] | Percent Effect [8] | Percent Effect [9] | Percent Effect [10] | Percent Effect [11]
1 | Cc1oc(C)c(C(=O)NCc2ccccn2)c1C | -0.692% | 10.5% | -8.31% | 2.54% | -12.8% | 7.28% | 15.7% | 14% | 1.47% | 7.32% | -5.27%
2 | CSCCC1c2nc[nH]c2CCN1Cc1cc(Cl)ccc1O (stereo unspecified) | -4.06% | -2.67% | -4.48% | 3.19% | 2.63% | 0.521% | 18.3% | 35.7% | 12.6% | 23.5% | -0.295%
3 | O=C1COc2cc(C(=O)NS(=O)(=O)c3ccccc3F)ccc2N1 | -1.86% | 2.63% | 3.61% | -9.82% | -3.46% | -3.6% | 5.16% | -3.9% | -4.43% | -11.1% | 2.83%
4 | O=C(Cc1ccc(O)c(Cl)c1)N1CCCCC1CCn1cccn1 (stereo unspecified) | -3.9% | 13.5% | 1.21% | 26.9% | 3.09% | 0.476% | 10.9% | 0.632% | 3.7% | 19.5% | -5.17%
5 | CCn1nc(C(C)C)cc1C(=O)NCCCOC | -2.71% | 6.94% | 0.234% | -3.62% | 6.51% | -1.77% | 14.7% | -30.8% | 4.21% | 12.8% | -4.31%
6 | CCOc1ccc(C#N)cc1NCC(=O)Nc1cc(C)no1 | -6.06% | 17.7% | -5.05% | -0.0832% | 3.68% | -7.99% | 4.34% | -2.7% | 3.45% | -130% | -5.12%
7 | O=C(CC1CCCCC1)N1CCN(C(=O)NCc2ccccn2)CC1 | -3.1% | 10.4% | 1.16% | -0.668% | 1.86% | 1.05% | 6.39% | -4.56% | 4.76% | -16.5% | -15%
8 | Cc1cc(C)n(C2CCCN(C(=O)CCCNc3ncccn3)C2)n1 (stereo unspecified) | -6.94% | 13.9% | -2.21% | -4.67% | 3.38% | 2.8% | 10.6% | -0.293% | 4.17% | 20.2% | -26.7%
9 | CC(C)N(C)Cc1nnc2n1CCN(Cc1ccncc1)CC2 | -1.23% | 8% | 2.82% | -4.03% | -3.67% | -54.7% | 2.73% | 1.94% | -2.08% | 5% | -6.5%
10 | CC(C)[C@H](NC(=O)NC1CCS(=O)(=O)C1)C(=O)NCc1cccnc1 (stereo partly specified) | 1.49% | -1.33% | 5.47% | 2.33% | -4.52% | -5.46% | 7.95% | -6.4% | 0% | 5.13% | 1.13%
11 | O=C(CN1CCC(c2cccc(F)c2)C1)NCC(F)(F)F (stereo unspecified) | -0.194% | 18.4% | -1.43% | -3.51% | 3.57% | -1.15% | 18.1% | 36.1% | 6.37% | 21.9% | -8.57%
